The supplement of paper PMC11732987, “Enantioselective OTUD7B fragment discovery through chemoproteomics screening and high-throughput optimisation” (Communications Chemistry, 2025)

How the values were obtained:
Assay in all cases: log2 ratio of Biotin-Ahx-Ub-VS probe labelling (fragment/DMSO); higher = less target engagement (more negative = stronger competition), active = hit call of the paper (q ≤ 0.05, log2 ratio ≤ -1)
Settings in all cases: compound concentration: 200 uM; treatment time: 3 h
[1] = molecular target: T1, OTUD6B (UniProt Q8N6M0)
T1 sequence (whole entry): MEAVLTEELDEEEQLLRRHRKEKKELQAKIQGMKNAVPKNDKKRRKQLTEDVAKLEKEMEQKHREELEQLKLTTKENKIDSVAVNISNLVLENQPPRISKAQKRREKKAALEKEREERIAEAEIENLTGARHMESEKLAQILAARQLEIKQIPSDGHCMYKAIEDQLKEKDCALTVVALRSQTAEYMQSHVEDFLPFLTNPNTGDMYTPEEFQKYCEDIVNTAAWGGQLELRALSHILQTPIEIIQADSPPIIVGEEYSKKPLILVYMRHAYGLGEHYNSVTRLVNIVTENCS
Outline: (§1)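 The table lists average log2 ratios of fragment over vehicle, from an unpaired t-test on global-median-normalised Spectronaut label-free quantities. Proteins with ≥2 unique peptides were used. Samples were HEK293T lysate (495 µg) treated in triplicate with fragment at 200 µM or vehicle for 3 h, then with Biotin-Ahx-Ub-VS (0.5 µM final) for 1 h, with labelled DUBs NeutrAvidin-enriched and run by diaPASEF LC-MS/MS.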

[2] = molecular target: T2, OTUD7B (UniProt Q6GQQ9)
T2 sequence (whole entry): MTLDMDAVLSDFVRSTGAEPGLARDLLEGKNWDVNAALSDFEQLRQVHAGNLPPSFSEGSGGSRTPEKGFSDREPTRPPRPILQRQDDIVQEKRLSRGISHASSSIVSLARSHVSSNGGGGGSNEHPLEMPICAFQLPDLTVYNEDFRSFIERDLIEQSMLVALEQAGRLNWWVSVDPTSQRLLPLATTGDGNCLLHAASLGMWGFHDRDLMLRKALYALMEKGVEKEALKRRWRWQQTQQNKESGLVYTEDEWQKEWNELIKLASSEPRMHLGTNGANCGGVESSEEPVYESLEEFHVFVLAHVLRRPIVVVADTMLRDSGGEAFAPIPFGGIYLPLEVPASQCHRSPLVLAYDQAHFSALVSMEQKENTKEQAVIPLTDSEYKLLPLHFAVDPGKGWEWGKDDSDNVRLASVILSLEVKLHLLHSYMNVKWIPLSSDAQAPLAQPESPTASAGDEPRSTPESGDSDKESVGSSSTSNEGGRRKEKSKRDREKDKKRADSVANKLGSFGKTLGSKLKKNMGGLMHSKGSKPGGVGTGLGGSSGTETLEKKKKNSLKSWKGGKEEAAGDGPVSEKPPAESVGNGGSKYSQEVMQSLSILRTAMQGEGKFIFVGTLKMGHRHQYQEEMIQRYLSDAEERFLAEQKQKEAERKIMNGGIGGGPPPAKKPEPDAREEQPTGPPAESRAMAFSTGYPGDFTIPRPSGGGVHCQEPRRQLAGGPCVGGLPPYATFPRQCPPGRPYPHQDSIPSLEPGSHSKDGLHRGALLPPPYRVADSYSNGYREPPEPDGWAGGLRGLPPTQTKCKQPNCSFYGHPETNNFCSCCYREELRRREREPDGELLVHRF
Outline: as §1

[3] = molecular target: PRPF8 (UniProt Q6P2Q9)
Outline: as §1

[4] = molecular target: T3, PSMD7 (UniProt P51665)
T3 sequence (whole entry): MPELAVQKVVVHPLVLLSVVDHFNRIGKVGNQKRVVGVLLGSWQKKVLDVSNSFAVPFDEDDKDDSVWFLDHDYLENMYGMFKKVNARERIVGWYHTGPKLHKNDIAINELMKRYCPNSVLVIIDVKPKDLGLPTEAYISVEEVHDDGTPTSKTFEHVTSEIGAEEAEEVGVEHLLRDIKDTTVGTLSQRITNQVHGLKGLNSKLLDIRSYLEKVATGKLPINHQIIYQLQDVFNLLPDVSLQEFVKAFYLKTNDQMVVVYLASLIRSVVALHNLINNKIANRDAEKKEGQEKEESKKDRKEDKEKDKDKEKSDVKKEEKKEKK
Outline: as §1

[5] = molecular target: UCHL1 (UniProt P09936)
Sequence of UCHL1 (P09936 whole entry, looked up): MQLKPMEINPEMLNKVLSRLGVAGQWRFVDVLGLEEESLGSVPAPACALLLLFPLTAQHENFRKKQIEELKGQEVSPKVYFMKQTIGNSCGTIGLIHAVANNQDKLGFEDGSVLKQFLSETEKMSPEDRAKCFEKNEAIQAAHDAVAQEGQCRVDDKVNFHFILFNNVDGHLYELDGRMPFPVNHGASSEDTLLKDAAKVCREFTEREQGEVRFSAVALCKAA
Outline: as §1

[6] = molecular target: T4, UCHL3 (UniProt P15374)
T4 sequence (whole entry): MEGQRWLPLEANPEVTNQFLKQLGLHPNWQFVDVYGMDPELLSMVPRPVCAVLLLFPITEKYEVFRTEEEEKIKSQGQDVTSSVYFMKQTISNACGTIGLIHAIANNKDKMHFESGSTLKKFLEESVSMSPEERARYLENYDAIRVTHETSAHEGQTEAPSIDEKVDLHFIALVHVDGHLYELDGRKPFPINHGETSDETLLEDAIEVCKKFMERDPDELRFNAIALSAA
Outline: as §1

[7] = molecular target: T5, UCHL5 (UniProt Q9Y5K5)
T5 sequence (whole entry): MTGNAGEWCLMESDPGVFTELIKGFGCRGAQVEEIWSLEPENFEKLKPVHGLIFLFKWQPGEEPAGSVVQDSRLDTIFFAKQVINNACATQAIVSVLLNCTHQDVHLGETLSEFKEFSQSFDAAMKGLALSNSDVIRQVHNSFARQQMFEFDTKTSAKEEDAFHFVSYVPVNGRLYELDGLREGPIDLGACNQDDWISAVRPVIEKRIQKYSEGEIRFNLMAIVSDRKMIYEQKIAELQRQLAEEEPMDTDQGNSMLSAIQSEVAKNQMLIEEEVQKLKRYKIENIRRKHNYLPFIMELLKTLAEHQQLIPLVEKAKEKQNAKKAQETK
Outline: as §1

[8] = molecular target: USP10 (UniProt Q14694)
Sequence of USP10 (Q14694 whole entry): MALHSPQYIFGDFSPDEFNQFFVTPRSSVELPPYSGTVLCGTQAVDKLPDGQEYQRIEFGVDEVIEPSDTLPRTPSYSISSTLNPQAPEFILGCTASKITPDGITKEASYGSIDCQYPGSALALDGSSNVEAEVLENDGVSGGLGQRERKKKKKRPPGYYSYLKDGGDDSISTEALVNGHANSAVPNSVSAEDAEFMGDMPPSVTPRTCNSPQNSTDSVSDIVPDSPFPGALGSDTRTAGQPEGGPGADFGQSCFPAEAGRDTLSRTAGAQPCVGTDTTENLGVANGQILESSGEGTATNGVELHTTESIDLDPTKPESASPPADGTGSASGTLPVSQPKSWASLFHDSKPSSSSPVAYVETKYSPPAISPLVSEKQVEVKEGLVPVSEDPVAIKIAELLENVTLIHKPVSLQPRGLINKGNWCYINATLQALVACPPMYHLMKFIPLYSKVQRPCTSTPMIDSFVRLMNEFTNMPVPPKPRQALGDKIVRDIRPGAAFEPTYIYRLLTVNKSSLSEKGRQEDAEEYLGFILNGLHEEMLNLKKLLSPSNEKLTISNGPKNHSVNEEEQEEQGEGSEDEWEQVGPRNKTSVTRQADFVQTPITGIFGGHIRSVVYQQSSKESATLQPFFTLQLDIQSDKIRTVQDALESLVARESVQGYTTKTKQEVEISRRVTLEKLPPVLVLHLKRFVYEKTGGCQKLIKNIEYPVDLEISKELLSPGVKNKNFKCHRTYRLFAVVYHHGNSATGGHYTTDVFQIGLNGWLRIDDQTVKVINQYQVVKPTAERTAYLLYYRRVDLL
Outline: as §1

[9] = molecular target: T6, USP15 (UniProt Q9Y4E8)
T6 sequence (whole entry): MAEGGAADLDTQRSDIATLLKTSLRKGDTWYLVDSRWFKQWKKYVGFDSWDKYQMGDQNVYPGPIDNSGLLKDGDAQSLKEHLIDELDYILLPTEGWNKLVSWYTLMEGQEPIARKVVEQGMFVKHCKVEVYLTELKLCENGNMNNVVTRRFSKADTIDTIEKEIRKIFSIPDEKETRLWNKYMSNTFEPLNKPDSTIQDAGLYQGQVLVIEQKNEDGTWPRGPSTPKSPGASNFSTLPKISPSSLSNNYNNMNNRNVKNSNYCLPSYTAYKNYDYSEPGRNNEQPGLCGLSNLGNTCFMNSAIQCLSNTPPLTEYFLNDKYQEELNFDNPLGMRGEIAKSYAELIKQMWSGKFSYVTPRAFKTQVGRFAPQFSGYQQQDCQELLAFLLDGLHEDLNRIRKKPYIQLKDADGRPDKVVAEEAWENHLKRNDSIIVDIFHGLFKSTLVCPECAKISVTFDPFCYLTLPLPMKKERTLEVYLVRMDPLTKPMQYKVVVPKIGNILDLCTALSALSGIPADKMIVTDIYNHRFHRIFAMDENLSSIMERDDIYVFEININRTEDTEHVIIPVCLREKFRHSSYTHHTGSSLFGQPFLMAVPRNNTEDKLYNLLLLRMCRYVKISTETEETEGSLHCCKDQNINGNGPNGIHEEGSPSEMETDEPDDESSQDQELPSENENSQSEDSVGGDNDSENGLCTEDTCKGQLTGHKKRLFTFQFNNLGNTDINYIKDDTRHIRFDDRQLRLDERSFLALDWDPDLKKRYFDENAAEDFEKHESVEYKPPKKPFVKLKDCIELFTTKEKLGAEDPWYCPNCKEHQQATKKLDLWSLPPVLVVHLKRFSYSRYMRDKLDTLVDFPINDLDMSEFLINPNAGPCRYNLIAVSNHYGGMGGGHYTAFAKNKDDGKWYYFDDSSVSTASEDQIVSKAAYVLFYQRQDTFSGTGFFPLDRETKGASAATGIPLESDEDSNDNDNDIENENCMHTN
Outline: as §1

[10] = molecular target: USP16 (UniProt Q9Y5T5)
Sequence of USP16 (Q9Y5T5 whole entry, looked up): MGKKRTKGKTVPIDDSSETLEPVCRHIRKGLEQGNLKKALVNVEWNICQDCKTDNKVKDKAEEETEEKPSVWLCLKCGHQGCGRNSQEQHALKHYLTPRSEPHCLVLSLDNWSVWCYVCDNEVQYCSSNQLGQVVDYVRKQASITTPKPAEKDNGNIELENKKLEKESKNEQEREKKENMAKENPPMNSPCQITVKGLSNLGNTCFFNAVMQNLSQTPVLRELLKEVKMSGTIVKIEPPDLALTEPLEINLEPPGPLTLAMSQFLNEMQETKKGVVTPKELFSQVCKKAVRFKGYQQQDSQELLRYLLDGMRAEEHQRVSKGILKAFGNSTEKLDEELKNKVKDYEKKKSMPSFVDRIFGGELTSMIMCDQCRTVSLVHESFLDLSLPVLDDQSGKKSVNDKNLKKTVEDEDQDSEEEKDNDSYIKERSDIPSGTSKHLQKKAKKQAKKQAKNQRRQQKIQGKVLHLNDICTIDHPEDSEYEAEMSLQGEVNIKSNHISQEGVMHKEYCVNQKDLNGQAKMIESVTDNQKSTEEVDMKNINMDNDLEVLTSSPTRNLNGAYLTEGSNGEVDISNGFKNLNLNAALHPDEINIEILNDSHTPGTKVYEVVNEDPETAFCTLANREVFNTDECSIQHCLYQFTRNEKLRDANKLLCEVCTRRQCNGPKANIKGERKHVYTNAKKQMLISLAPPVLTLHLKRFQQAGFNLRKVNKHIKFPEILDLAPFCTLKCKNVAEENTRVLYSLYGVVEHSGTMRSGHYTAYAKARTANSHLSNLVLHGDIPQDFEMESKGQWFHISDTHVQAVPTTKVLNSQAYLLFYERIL
Outline: as §1

Measured: log2 ratio of Biotin-Ahx-Ub-VS probe labelling

Cc1nc(CN2CCN(C(=O)CCl)CC2)cs1
active: [5] -1.72
inactive: [1] -0.238 | [2] -0.265 | [3] 0.211 | [4] -0.333 | [6] -0.051 | [7] -0.0894 | [8] -0.0627 | [9] -0.32 | [10] -0.55
